Reference: PubChem BioAssay (NCATS)
Results filed as inconclusive are left out. Entries that show only a call come without a potency. Calls of active or inactive are those of the source. Unless noted, calls follow the shape of the full dose curve.

Assays:
[1] = qHTS for Inhibitors of the Functional Ribonucleoprotein Complex (vRNP) of Lassa (LASV) Arenavirus: LASV Primary Screen - GLuc reporter signal (AID 1347082; calls by dose curve; tested in HEK293 reporter line; also: nearly all actives have a fitted effect of over 60% in size; also: potency is read from the fitted curve at half-maximal effect)
[2] = qHTS for Inhibitors of the Functional Ribonucleoprotein Complex (vRNP) of Lassa (LASV) Arenavirus: Viability assay - alamar blue signal for LASV Primary Screen (AID 1347083; calls by dose curve; tested in HEK293 reporter line; also: nearly all actives have a fitted effect of over 80% in size; also: potency is read from the fitted curve at half-maximal effect)
[3] = qHTS for Inhibitors of the Functional Ribonucleoprotein Complex (vRNP) of Lymphocytic Choriomeningitis Arenaviruses (LCMV): Viability assay - alamar blue signal for LCMV Primary Screen (AID 1347085; calls by dose curve; tested in HEK293 reporter line; also: nearly all actives have a fitted effect of over 80% in size; also: potency is read from the fitted curve at half-maximal effect)
[4] = target: Nucleoprotein (Lymphocytic choriomeningitis virus (strain Armstrong)) (UniProt P09992); assay: qHTS for Inhibitors of the Functional Ribonucleoprotein Complex (vRNP) of Lymphocytic Choriomeningitis Arenaviruses (LCMV): LCMV Primary Screen - GLuc reporter signal (AID 1347086); also: nearly all actives have a fitted effect of over 70% in size; also: potency is read from the fitted curve at half-maximal effect
CRL-7250 = normal cell line; assay: qHTS assay to identify novel small-molecules to repurpose for Merkel cell carcinoma treatment (AID 1296009; active = well fitted curve in the direction sought with a large enough effect; an effect the other way counts as inactive or inconclusive; also: nearly all actives have a fitted effect of over 60% in size); details: MCC and control cell lines, CellTiter-Glo viability, 72 h; series mostly up to 92 µM
Outline: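 Cells exposed to NPC (8-point) and MIPE (11-point) compound dilutions for 72 hr at 37 degree celsius; viability read by CellTiter-Glo luminescence, normalized to no-cell and DMSO in-plate controls.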

[5] = Cytotoxicity counterscreen for inhibitors of SARS-CoV-2 cell entry (AID 1645845); also: nearly all actives have a fitted effect of over 50% in size; also: potency is read from the fitted curve at half-maximal effect
Outline: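 Expi293F/hACE2 cells seeded overnight; cpd pin-transferred in DMSO, 1 h preincubation, + media, 48 h 37 C 5% CO2; ATPLite 1step luminescence; normalized to cells and no cells.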

[6] = Primary qHTS to identify inhibitors of SARS-CoV-2 cell entry (AID 1645846); details: activity change, negative = inhibition: at 57.1 µM (top of the series) unless noted; also: nearly all actives have a fitted effect of over 45% in size
Outline: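 Luminescence readout (Bright-Glo luciferase) 48 h after pseudoparticle addition. HEK293-ACE2 cells, 1500/well; compound pre-incubation 1 h; Normalized to spike PP and bald PP.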

[7] = qHTS profiling of the MIPE4 collection as inhibitors of Plasmodium falciparum (3D7) proliferation (AID 743344; call rule not given here); details: P. falciparum 3D7 in erythrocytes, SYBR Green DNA fluorescence, 72 h; at 28.5 µM (top of the series) unless noted
Outline: (§1)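 Erythrocytes infected with P. falciparum (0.3% parasitemia, 2.5% hematocrit) incubated with compounds 72 h at 37 C, 5% CO2. Lysis with saponin/Triton buffer containing SYBR Green I, overnight at room temperature in the dark; DNA fluorescence (485/535 nm) normalised to 0.29 uM artemisinin and DMSO.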

[8] = qHTS profiling of the MIPE4 collection as inhibitors of Plasmodium falciparum (DD2) proliferation (AID 743345; call rule not given here); details: P. falciparum Dd2 in erythrocytes, SYBR Green DNA, 72 h; at 28.5 µM (top of the series) unless noted
Outline: as §1

[9] = Primary qHTS for inhibitors of SARS-S pseudo-typed particle cell entry (AID 1479145); also: nearly all actives have a fitted effect of over 45% in size
[10] = Primary qHTS for Huh7 cytotoxicity: counterscreen for inhibitors of MERS-S pseudotyped particle cell entry (AID 1479147); details: outcome: dose series up to 57.1 µM unless noted
[11] = Primary qHTS for inhibitors of MERS-S pseudo-typed particle cell entry (AID 1479149); also: nearly all actives have a fitted effect of over 60% in size
[12] = Primary qHTS for Vero E6 cytotoxicity: counterscreen for inhibitors of SARS-S pseudo-typed particle cell entry (AID 1479150); details: outcome: dose series up to 57.1 µM unless noted
[13] = Confirmatory qHTS for VERO E6 Cytotoxicity Assay: Counterscreen for SARS-CoV-2 CPE Assay (AID 1508605); also: nearly all actives have a fitted effect of over 60% in size
[14] = Confirmatory qHTS for activators (rescue) of SARS-CoV-2 Cytopathic Effect (CPE) (AID 1508606); also: nearly all actives have a fitted effect of over 70% in size
[15] = Inducers of the Endoplasmic Reticulum Stress Response (ERSR) in human glioma: Validation (AID 504836; active = well fitted curve in the direction sought with a large enough effect; an effect the other way counts as inactive or inconclusive)
Outline: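 Stably transfected U87-MG human glioma cells carrying a GRP78-based luminescent sensor were seeded at 1000 cells/well, pin-dosed with compounds and incubated 16 h. Luciferase reagent was then added, and end-point luminescence was read after 10 min at room temperature.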

[16] = VSVG counterscreen qHTS to identify inhibitors of SARS-CoV-2 cell entry (AID 1645847); also: potency is read from the fitted curve at half-maximal effect; nearly all actives have a fitted effect of over 65% in size
Outline: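 HEK293-ACE2 cells (Expi293F stably expressing human ACE2) were pretreated with compound for 1 h at 37 °C, then infected with MLV-based VSV-G pseudotyped particles for 48 h. Luciferase luminescence was normalized to VSV-G PP and bald PP wells.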

[17] = qHTS profiling of the MIPE4 collection as inhibitors of Plasmodium falciparum (DD2) proliferation (Rep 2) (AID 743346; call rule not given here); details: P. falciparum Dd2 in erythrocytes, SYBR Green DNA, 72 h; at 28.5 µM (top of the series) unless noted
Outline: as §1

Sequence of Nucleoprotein (Lymphocytic choriomeningitis virus (strain Armstrong)) (P09992 whole entry, looked up): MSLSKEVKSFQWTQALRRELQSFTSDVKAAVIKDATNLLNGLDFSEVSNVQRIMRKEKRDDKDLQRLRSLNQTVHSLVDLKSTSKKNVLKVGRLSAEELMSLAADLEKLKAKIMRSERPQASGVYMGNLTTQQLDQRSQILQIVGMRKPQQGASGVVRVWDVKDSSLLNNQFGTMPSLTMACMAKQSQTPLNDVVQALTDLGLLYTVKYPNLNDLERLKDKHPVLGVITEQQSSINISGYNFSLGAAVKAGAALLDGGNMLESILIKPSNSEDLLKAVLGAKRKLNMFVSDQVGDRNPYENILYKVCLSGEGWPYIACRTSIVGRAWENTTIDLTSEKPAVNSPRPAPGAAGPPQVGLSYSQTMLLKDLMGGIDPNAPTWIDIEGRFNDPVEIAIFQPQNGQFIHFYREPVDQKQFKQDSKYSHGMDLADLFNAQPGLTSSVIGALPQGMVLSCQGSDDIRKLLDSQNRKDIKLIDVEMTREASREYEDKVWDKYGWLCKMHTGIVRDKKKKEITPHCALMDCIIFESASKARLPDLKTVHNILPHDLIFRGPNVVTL

## CN[C@@H]1[C@@H](O)[C@@H](O[C@@H]2[C@@H](O)[C@H](O[C@H]3O[C@H](CN)[C@@H](O)[C@H](O)[C@@H]3O)[C@@H](N)C[C@@H]2NC(=O)[C@@H](O)CN)OC[C@]1(C)O
[1]
  Potency: inactive
[2]
  Potency: inactive
[3]
  Potency: inactive
[4]
  Potency: inactive
CRL-7250
  Potency: inactive

## O=c1[nH]c(=O)n(C2CCCO2)cc1F (configuration not stated)
[1]
  Potency: inactive
[2]
  Potency: inactive
[3]
  Potency: inactive
[4]
  Potency: inactive
[5]
  Potency: inactive
[6]
  activity change, negative = inhibition: -6.03%
CRL-7250
  Potency: inactive

## CN1CCC(COc2cnc(-c3cccc(Cn4nc(-c5cccc(C#N)c5)ccc4=O)c3)nc2)CC1
[1]
  Potency: 5.44 µM (active)
[2]
  Potency: 0.153 µM (active)
[3]
  Potency: 0.0611 µM (active)
[4]
  Potency: 0.685 µM (active)
[5]
  Potency: inactive
CRL-7250
  Potency: inactive

## CN1c2cc(O)c(N=NC(N)=O)cc2CC1S(=O)(=O)O (configuration not stated)
[7]
  parasite growth, % of DMSO control: 37.8%
[8]
  parasite growth remaining, % of DMSO control (lower = more inhibition): 64.1%
[1]
  Potency: inactive
[2]
  Potency: inactive
[3]
  Potency: inactive
[4]
  Potency: inactive
[9]
  Potency: inactive
[10]
  outcome: inactive
[11]
  Potency: inactive
[12]
  outcome: inactive
[5]
  Potency: inactive
[6]
  activity change, negative = inhibition: 4.67%
CRL-7250
  Potency: inactive

## CCCCCCCCCCCCc1ccc(S(=O)(=O)Nc2nncs2)cc1
[1]
  Potency: inactive
[2]
  Potency: inactive
[3]
  Potency: inactive
[4]
  Potency: inactive
[13]
  Potency: inactive
[14]
  Potency: inactive
[5]
  Potency: inactive
[6]
  activity change, negative = inhibition: -14.7%
CRL-7250
  Potency: inactive

## Cc1ccccc1-n1c(Cn2nc(-c3cccc(O)c3)c3c(N)ncnc32)nc2cccc(C)c2c1=O
[1]
  Potency: 19.3 µM (active)
[2]
  Potency: 6.11 µM (active)
[3]
  Potency: 4.32 µM (active)
[4]
  Potency: 3.85 µM (active)
[5]
  Potency: inactive
[6]
  activity change, negative = inhibition: -14.4%
CRL-7250
  Potency: inactive

## CC1(C)[C@H]2CC[C@]3(C)[C@@H](C(=O)C=C4[C@@H]5C[C@@](C)(C(=O)O)CC[C@]5(C)CC[C@]43C)[C@@]2(C)CC[C@@H]1O
[1]
  Potency: inactive
[2]
  Potency: inactive
[3]
  Potency: inactive
[4]
  Potency: inactive
CRL-7250
  Potency: inactive

## CC(C(C)N1CC(=O)NC(=O)C1)N1CC(=O)NC(=O)C1 (configuration not stated)
[1]
  Potency: inactive
[2]
  Potency: inactive
[3]
  Potency: inactive
[4]
  Potency: inactive
[5]
  Potency: inactive
[6]
  activity change, negative = inhibition: -28.5%
CRL-7250
  Potency: inactive

## CN1C(C(=O)Nc2ccccn2)=C(O)c2sc(Cl)cc2S1(=O)=O
[1]
  Potency: 24.3 µM (active)
[2]
  Potency: 15.3 µM (active)
[3]
  Potency: 24.3 µM (active)
[4]
  Potency: 15.3 µM (active)
[9]
  Potency: inactive
[10]
  outcome: inactive
[11]
  Potency: inactive
[12]
  outcome: inactive
[5]
  Potency: inactive
[6]
  activity change, negative = inhibition: 2.28%
CRL-7250
  Potency: inactive

## OC(CCN1CCCCC1)(c1ccccc1)C1CCCCC1 (configuration not stated)
[15]
  outcome: inactive
[1]
  Potency: inactive
[2]
  Potency: inactive
[3]
  Potency: inactive
[4]
  Potency: inactive
[10]
  outcome: inactive
[12]
  outcome: inactive
[5]
  Potency: inactive
CRL-7250
  Potency: inactive

## Cc1ccc(C2=Nc3ccc(Cl)cc3OC2)cc1
[1]
  Potency: inactive
[2]
  Potency: inactive
[3]
  Potency: inactive
[4]
  Potency: inactive
[5]
  Potency: inactive
CRL-7250
  Potency: inactive

## Cc1ccc(Nc2cc(-c3cccc(N4C(=O)c5ccccc5C4=O)c3)ncn2)cc1NS(C)(=O)=O
[1]
  Potency: inactive
[2]
  Potency: inactive
[3]
  Potency: inactive
[4]
  Potency: inactive
[5]
  Potency: 31.6 µM (active)
CRL-7250
  Potency: inactive

## c1ccc(CNc2nc(N3CCOc4ccccc43)nc3c2CCCC3)cc1
[1]
  Potency: inactive
[2]
  Potency: inactive
[3]
  Potency: inactive
[4]
  Potency: inactive
[5]
  Potency: inactive
CRL-7250
  Potency: inactive

## CC(Cc1ccc(O)c(O)c1)(NN)C(=O)O (configuration not stated)
[1]
  Potency: inactive
[2]
  Potency: inactive
[3]
  Potency: inactive
[4]
  Potency: inactive
[5]
  Potency: inactive
[6]
  activity change, negative = inhibition: -34.1%
CRL-7250
  Potency: inactive

## COC1=C(OC)C(=O)C(CC=C(C)CCC=C(C)CCC=C(C)CCC=C(C)CCC=C(C)CCC=C(C)CCC=C(C)CCC=C(C)CCC=C(C)CCC=C(C)C)=C(C)C1=O
[1]
  Potency: inactive
[2]
  Potency: inactive
[3]
  Potency: inactive
[4]
  Potency: inactive
[9]
  outcome: inactive [at 5.34 µM]
[10]
  outcome: inactive [at 5.34 µM]
[11]
  outcome: inactive [at 5.34 µM]
[12]
  outcome: inactive [at 5.34 µM]
[5]
  outcome: inactive [at 5.25 µM]
[6]
  outcome: inactive [at 5.25 µM]
CRL-7250
  Potency: inactive

## COc1cc([C@H]2Oc3cc([C@H]4Oc5cc(O)cc(O)c5C(=O)[C@H]4O)ccc3O[C@H]2CO)ccc1O
[1]
  Potency: inactive
[2]
  Potency: inactive
[3]
  Potency: inactive
[4]
  Potency: inactive
CRL-7250
  Potency: inactive

## N#Cc1ccc(Oc2ccc3c(c2)COB3O)cc1
[1]
  Potency: inactive
[2]
  Potency: inactive
[3]
  Potency: inactive
[4]
  Potency: inactive
[10]
  outcome: inactive
[11]
  Potency: inactive
[5]
  Potency: inactive
[6]
  Potency: inactive
  activity change, negative = inhibition: -3.74%
CRL-7250
  Potency: inactive

## C[C@@H]1CCO[C@H]2Cn3cc(C(=O)NCc4ccc(F)cc4F)c(=O)c(O)c3C(=O)N12
[1]
  Potency: inactive
[2]
  Potency: inactive
[3]
  Potency: inactive
[4]
  Potency: inactive
[9]
  Potency: inactive
[10]
  outcome: inactive
[11]
  Potency: inactive
[12]
  outcome: inactive
[5]
  Potency: inactive
[6]
  activity change, negative = inhibition: -84%
[16]
  Potency: 0.0076 µM (active)
CRL-7250
  Potency: inactive

## COc1ccc(C2(C#N)CCC(C(=O)O)CC2)cc1OC1CCCC1 (configuration not stated)
[7]
  parasite growth, % of DMSO control: 91.7%
[8]
  parasite growth remaining, % of DMSO control (lower = more inhibition): 101%
[17]
  parasite growth, % of control (lower = inhibition): 88.4%
[1]
  Potency: inactive
[2]
  Potency: inactive
[3]
  Potency: inactive
[4]
  Potency: inactive
[10]
  outcome: inactive
[11]
  Potency: inactive
[12]
  outcome: inactive
[5]
  Potency: inactive
[6]
  Potency: inactive
  activity change, negative = inhibition: -18.7%
CRL-7250
  Potency: inactive

## Cc1cnc(Nc2cccc(CN3CCOCC3)c2)nc1Nc1cccc(S(=O)(=O)NC(C)(C)C)c1
[1]
  Potency: inactive
[2]
  Potency: inactive
[3]
  Potency: inactive
[4]
  Potency: inactive
[5]
  Potency: inactive
CRL-7250
  Potency: inactive
